In assay [1] the target is Oxysterols receptor LXR-alpha (Homo sapiens) (UniProt Q13133). The experiment in a line: ATG_LXRa_TRANS: Attagene TRANS-FACTORIAL HepG2 Assay for human Liver X Receptor alpha (LXRa) (AID 2282980; active = hit-call score of the fitted dose curve at least 0.9, where 1 is the maximum). Conditions: HepG2 Attagene TRANS reporter, LXRa transactivation. In outline: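 In this multiplexed TRANS system, compounds act on HepG2 cells carrying GAL4-UAS reporter units and a receptor-GAL4 fusion for 24 h. Induced reporter RNA is amplified, fluorescently labelled and sized by capillary electrophoresis, with DMSO as baseline.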
Chain of Oxysterols receptor LXR-alpha (Homo sapiens) (Q13133 whole entry, looked up, the tested form may be a part): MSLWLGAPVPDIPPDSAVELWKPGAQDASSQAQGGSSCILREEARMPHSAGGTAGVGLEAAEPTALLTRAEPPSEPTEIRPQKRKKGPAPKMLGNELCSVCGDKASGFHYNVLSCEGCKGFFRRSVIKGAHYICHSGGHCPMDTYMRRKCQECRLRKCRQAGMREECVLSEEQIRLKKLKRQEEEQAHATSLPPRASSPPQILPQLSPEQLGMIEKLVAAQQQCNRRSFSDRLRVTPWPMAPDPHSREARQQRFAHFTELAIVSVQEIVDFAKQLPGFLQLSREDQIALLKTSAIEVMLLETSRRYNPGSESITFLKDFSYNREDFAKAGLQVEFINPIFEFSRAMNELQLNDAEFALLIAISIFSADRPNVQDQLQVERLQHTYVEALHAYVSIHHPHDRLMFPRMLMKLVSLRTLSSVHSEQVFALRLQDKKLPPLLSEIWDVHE

Assay [2] is described as follows: ATG_M_06_TRANS: Attagene TRANS-FACTORIAL HepG2 Assay for M06 Transcription Factor (Internal Marker) (AID 2282983; active = hit-call score of the fitted dose curve at least 0.9, where 1 is the maximum;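 note: reporter transcript level by RT-PCR then capillary electrophoresis fluorescence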). Conditions: HepG2 Attagene TRANS M06 internal marker reporter. In outline: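 Internal-marker background readout from a multiplexed TRANS reporter system in HepG2; 24 h dosing; mRNA induction quantified by RT-PCR plus capillary electrophoresis fluorescence; DMSO as negative control and baseline.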

Assay [3] concerns the target Nuclear receptor subfamily 4 group A member 2 (Homo sapiens) (UniProt P43354). The experiment in a line: ATG_NURR1_TRANS: Attagene TRANS-FACTORIAL HepG2 Assay for human Nuclear Receptor Related Protein 1 (NURR1) (AID 2282985; active = hit-call score of the fitted dose curve at least 0.9, where 1 is the maximum). Conditions: HepG2 Attagene TRANS reporter, mRNA readout. A digest of the protocol:
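Transient transfection of HepG2, human liver cells, with multiple GAL4-UAS reporter transcription units. Cells dosed 24 h, RNA isolated, reverse-transcribed, PCR-amplified, FAM-labelled, HpaI-digested, sized by capillary electrophoresis. DMSO served as negative control.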

The target of assay [4] is Transcriptional activator Myb (Homo sapiens) (UniProt P10242). The experiment in a line: ATG_Myb_CIS: Attagene CIS-FACTORIAL HepG2 Assay for human Myeloblastosis (Myb) Proto-Oncogene Transcription Factor (AID 2282986). As to conditions: HepG2 Attagene CIS-FACTORIAL Myb reporter transcription; actives raise or lower the signal. A digest of the protocol: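 Steps: transfect HepG2 with cis-regulated reporter units; dose with chemical for 24 h; isolate RNA, reverse-transcribe, PCR-amplify and FAM-label reporter sequences; digest with HpaI; resolve by capillary electrophoresis. Activity fitted in both directions relative to DMSO.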
Chain of Transcriptional activator Myb (Homo sapiens) (P10242 whole entry, looked up): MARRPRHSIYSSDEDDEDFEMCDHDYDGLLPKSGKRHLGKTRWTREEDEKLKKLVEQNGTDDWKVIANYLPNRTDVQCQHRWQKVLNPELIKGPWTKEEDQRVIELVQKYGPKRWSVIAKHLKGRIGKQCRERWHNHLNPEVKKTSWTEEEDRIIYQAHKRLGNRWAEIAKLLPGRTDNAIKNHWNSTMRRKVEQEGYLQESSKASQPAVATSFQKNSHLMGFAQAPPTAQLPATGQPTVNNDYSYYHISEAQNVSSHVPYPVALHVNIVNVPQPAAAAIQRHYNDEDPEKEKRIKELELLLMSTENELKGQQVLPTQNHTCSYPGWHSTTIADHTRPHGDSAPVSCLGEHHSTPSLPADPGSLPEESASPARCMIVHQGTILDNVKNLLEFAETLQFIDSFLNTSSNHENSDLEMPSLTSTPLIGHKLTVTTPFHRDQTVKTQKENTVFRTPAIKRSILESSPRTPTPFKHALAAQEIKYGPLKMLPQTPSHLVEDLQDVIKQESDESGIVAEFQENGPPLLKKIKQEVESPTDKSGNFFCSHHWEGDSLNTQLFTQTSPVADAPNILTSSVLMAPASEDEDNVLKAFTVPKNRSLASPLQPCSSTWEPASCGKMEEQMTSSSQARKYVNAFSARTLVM

Assay [5] addresses Nuclear respiratory factor 1 (Homo sapiens) (UniProt Q16656). The experiment in a line: ATG_NRF1_CIS: Attagene CIS-FACTORIAL HepG2 Assay for human Nuclear Respiratory Factor 1 (NRF1) Orphan Gene (AID 2282987). As to conditions: HepG2 NRF1 cis-element reporter, Attagene multiplex; actives raise or lower the signal. In outline: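 Fluorescence intensity of labelled reporter cDNA fragments, resolved by capillary electrophoresis, served as readout for NRF1 cis-element activity. Transiently transfected HepG2 cells were dosed for 24 hours; activity in either direction was fitted against DMSO negative control.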

Assay [6] can be described thus: ATG_NFI_CIS: Attagene CIS-FACTORIAL HepG2 Assay for human Nuclear Factor I (NFI) (AID 2282989). As to conditions: HepG2 cis-regulatory reporter, NFI response element transcription; actives raise or lower the signal. In outline:
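HepG2, transient MRTU, 24 h exposure; RNA→cDNA→PCR→FAM label→HpaI→CE fluorescence. Bidirectional fit, DMSO = baseline.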

For assay [7], the target named is Myc proto-oncogene protein (Homo sapiens) (UniProt P01106). In words: ATG_Myc_CIS: Attagene CIS-FACTORIAL HepG2 Assay for human Myelocytomatosis (Myc) Proto-Oncogene Transcription Factor (AID 2282990). Conditions: HepG2, Attagene cis-reporter transcription factor activity; actives raise or lower the signal. In outline:
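Cells of the HepG2 human liver line bear multiple cis-driven reporter transcription units. Reporter mRNA after 24 h exposure is reverse-transcribed, amplified, labelled and resolved by capillary electrophoresis, with gain- or loss-of-signal fitting relative to DMSO.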

Assay [8] is described as follows: ATG_NRF2_ARE_CIS: Attagene CIS-FACTORIAL HepG2 Assay for human Nuclear Factor Erythroid 2 Related Factor 2 (NFR2) response to Antioxidant Response Elements (ARE) (AID 2282992).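 For AC50: reporter mRNA level measured by RT-PCR and capillary electrophoresis fluorescence.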 Conditions: HepG2 Attagene ARE/NRF2 reporter, transcription factor activity; actives raise or lower the signal. In outline: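 HepG2 cells transiently transfected with multiplexed cis-element reporter constructs, 24 h after chemical dosing; reporter mRNA quantified by RT-PCR, fluorescent primer extension, HpaI digestion and capillary electrophoresis. Bidirectional fit relative to DMSO.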

Assay [9] in a line: ATG_Oct_MLP_CIS: Attagene CIS-FACTORIAL HepG2 Assay for human Octamer-Binding Transcription Factor (Oct) (AID 2282993). Conditions: HepG2 Attagene cis-factorial Oct reporter, mRNA; actives raise or lower the signal. In outline: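 Multiplexed cis-reporter assay in human liver HepG2 cells, 24 h incubation. Reporter RNA amplified and labelled, then resolved by capillary electrophoresis; DMSO serves as negative control and baseline.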

In assay [10] the target is Oxysterols receptor LXR-beta (Homo sapiens) (UniProt P55055). The experiment in a line: ATG_LXRb_TRANS: Attagene TRANS-FACTORIAL HepG2 Assay for human Liver X Receptor beta (LXRb) (AID 2282981; active = hit-call score of the fitted dose curve at least 0.9, where 1 is the maximum). Conditions: HepG2 Attagene TRANS GAL4-LXRb reporter, mRNA. A digest of the protocol:
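Transient transfection HepG2 (multiplexed RTUs, GAL4-UAS); NR-Gal4 chimera; 24 h exposure; RNA → RT-PCR → 6-FAM primer extension → HpaI → CE; increase vs DMSO.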

The nature of assay [11]: ATG_M_32_TRANS: Attagene TRANS-FACTORIAL HepG2 Assay for M32 Transcription Factor (Internal Marker) (AID 2282984; active = hit-call score of the fitted dose curve at least 0.9, where 1 is the maximum;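 note: transcript level of a background control reporter unit measured by RT-PCR and capillary electrophoresis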). Conditions: HepG2 Attagene TRANS M32 internal marker reporter. A digest of the protocol:
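Measures reporter mRNA induction in human HepG2 liver cells after 24 h chemical treatment. Transcripts from transiently transfected GAL4-UAS reporter units are amplified, fluorescently labelled and sized by capillary electrophoresis; gain of signal relative to DMSO.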

The target of assay [12] is Hepatocyte nuclear factor 4-alpha (Homo sapiens) (UniProt P41235). The experiment in a line: ATG_HNF4a_TRANS: Attagene TRANS-FACTORIAL HepG2 Assay for human Hepatocyte Nuclear Factor 4 alpha (HNF4a) (AID 2282982; active = hit-call score of the fitted dose curve at least 0.9, where 1 is the maximum). Conditions: HepG2 HNF4a transactivation reporter, mRNA readout. A digest of the protocol:
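Readout is fluorescent reporter-transcript fragments resolved by capillary electrophoresis after RT-PCR from HepG2 cells dosed for 24 h. Cells carried transfected GAL4-UAS reporter constructs measuring exogenous NR-GAL4 chimera activity; DMSO served as baseline.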

Assay [13] addresses Cellular tumor antigen p53 (Homo sapiens) (UniProt P04637). In words: ATG_p53_CIS: Attagene CIS-FACTORIAL HepG2 Assay for human p53 Transcription Factor (AID 2282994). As to conditions: HepG2 p53 cis-element reporter, Attagene mRNA; actives raise or lower the signal. A digest of the protocol: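 HepG2 cells transiently transfected with cis-regulated multiple reporter transcription units, dosed 24 h. Reporter mRNA measured by RT-PCR, 6-FAM primer extension, HpaI digestion and capillary electrophoresis; bidirectional fit relative to DMSO.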

Assay [14] can be described thus: ATG_NF_kB_CIS: Attagene CIS-FACTORIAL HepG2 Assay for human Nuclear Factor Kappa B (NF-kB) (AID 2282991). As to conditions: HepG2 Attagene cis-factorial NF-kB reporter mRNA; actives raise or lower the signal. A digest of the protocol:
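Endogenous transcription factor activity in HepG2 was captured via cis-regulated reporter constructs; after 24 h dosing, reporter mRNA was reverse-transcribed, amplified, fluorescently labelled and sized by capillary electrophoresis, with activity fitted bidirectionally relative to DMSO.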

Assay [15] can be described thus: BSK_3C_TissueFactor: BioMAP Diversity Plus: 3C Assay for Tissue Factor Biomarker Activity (AID 2282997). As to conditions: BioMAP 3C HUVEC, tissue factor biomarker readout; actives raise or lower the signal. In outline:
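Endothelial monolayers (human umbilical vein, primary) are dosed, incubated 24 h, and assayed for Tissue Factor by ELISA; DMSO serves as negative control for bidirectional fitting.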

Assay [16] in a line: BSK_3C_uPAR: BioMAP Diversity Plus: 3C Assay for Urokinase-type plasminogen activator receptor (uPAR) Biomarker Activity (AID 2282998). Conditions: BioMAP 3C HUVEC, uPAR biomarker ELISA; actives raise or lower the signal. A digest of the protocol: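 Dose primary human umbilical vein endothelial cells, incubate 24 h, measure cell-surface uPAR by ELISA, then fit the signal in both directions against the DMSO negative control.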
For orientation: ELISA stands for enzyme-linked immunosorbent assay.

Assay [17] is described as follows: BSK_3C_VCAM1: BioMAP Diversity Plus: 3C Assay for Vascular cell adhesion molecule 1 (VCAM1) Biomarker Activity (AID 2282999). Conditions: BioMAP 3C HUVEC, VCAM1 ELISA, cytokine-stimulated; actives raise or lower the signal. A digest of the protocol: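 Endothelial cells from human umbilical vein are treated with test chemical. At 24 h, VCAM-1 is measured by ELISA, and responses in either direction are fitted relative to DMSO.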

Assay [18] in a line: BSK_4H_Eotaxin3: BioMAP Diversity Plus: 4H Assay for Eotaxin 3 Biomarker Activity (AID 2283000).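 Note: CCL26 protein level quantified by ELISA in parallel with SRB cytotoxicity check.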 As to conditions: primary human endothelial cells (HUVEC); actives raise or lower the signal. A digest of the protocol: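 ELISA quantitation of CCL26 (Eotaxin-3) protein from chemically dosed human vascular endothelial cells at 24 h; increases and decreases both scored relative to DMSO-treated baseline.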

Records with an inconclusive call do not appear. Active and inactive are the calls of the source. Rule for the calls, unless noted: active = hit-call score of the fitted dose curve at least 0.9, where 1 is the maximum; inactive = score below 0.9.

Chain of Myc proto-oncogene protein (Homo sapiens) (P01106 whole entry, looked up): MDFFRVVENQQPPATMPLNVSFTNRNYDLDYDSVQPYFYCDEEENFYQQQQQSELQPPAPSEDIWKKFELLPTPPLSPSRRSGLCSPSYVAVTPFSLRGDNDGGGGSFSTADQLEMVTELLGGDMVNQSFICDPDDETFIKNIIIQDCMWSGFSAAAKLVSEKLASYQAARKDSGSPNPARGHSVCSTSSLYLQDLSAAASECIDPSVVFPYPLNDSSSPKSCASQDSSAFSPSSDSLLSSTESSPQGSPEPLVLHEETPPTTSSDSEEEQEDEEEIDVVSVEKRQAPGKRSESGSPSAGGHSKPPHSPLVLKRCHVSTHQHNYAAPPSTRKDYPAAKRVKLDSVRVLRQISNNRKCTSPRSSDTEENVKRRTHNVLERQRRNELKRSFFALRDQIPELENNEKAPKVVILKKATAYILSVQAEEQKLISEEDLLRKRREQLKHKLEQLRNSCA
Chain of Hepatocyte nuclear factor 4-alpha (Homo sapiens) (P41235 whole entry, looked up, the tested form may be a part): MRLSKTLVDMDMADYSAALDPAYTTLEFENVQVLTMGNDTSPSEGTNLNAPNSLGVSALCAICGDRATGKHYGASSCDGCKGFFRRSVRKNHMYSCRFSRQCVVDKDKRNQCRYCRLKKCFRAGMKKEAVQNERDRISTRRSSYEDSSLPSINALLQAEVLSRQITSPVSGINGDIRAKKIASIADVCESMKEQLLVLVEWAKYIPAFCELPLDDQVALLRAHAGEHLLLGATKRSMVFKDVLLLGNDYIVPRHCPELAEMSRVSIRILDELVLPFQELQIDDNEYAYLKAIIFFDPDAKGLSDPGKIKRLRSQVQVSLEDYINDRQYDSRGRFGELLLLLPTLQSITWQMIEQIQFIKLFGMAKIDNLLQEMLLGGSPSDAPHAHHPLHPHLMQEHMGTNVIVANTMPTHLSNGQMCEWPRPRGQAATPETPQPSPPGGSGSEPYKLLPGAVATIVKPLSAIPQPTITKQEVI
Chain of Cellular tumor antigen p53 (Homo sapiens) (P04637 whole entry, looked up): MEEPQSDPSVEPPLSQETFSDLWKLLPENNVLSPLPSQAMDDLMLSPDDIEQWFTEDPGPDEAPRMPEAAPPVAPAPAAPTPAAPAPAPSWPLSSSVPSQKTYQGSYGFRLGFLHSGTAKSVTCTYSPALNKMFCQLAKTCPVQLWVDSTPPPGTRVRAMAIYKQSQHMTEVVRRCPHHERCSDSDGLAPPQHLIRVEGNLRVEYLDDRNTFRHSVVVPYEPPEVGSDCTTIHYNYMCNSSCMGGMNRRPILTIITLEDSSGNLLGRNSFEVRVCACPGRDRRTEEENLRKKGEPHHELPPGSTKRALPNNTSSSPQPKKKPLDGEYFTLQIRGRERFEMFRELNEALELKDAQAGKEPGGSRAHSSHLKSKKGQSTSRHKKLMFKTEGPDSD
Chain of Oxysterols receptor LXR-beta (Homo sapiens) (P55055 whole entry, looked up, the tested form may be a part): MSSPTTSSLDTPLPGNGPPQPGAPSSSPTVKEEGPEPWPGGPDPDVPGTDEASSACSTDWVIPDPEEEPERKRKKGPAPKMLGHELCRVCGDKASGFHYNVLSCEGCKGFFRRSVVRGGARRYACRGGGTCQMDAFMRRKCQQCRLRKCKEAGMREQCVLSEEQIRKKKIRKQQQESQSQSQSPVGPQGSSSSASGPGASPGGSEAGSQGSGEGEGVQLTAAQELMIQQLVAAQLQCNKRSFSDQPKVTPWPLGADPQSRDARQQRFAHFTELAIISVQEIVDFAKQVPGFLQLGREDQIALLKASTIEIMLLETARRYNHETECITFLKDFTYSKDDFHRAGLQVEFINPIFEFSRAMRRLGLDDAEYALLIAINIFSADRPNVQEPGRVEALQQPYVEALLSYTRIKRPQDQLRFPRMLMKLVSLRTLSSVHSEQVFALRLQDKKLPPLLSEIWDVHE
Chain of Nuclear receptor subfamily 4 group A member 2 (Homo sapiens) (P43354 whole entry, looked up, the tested form may be a part): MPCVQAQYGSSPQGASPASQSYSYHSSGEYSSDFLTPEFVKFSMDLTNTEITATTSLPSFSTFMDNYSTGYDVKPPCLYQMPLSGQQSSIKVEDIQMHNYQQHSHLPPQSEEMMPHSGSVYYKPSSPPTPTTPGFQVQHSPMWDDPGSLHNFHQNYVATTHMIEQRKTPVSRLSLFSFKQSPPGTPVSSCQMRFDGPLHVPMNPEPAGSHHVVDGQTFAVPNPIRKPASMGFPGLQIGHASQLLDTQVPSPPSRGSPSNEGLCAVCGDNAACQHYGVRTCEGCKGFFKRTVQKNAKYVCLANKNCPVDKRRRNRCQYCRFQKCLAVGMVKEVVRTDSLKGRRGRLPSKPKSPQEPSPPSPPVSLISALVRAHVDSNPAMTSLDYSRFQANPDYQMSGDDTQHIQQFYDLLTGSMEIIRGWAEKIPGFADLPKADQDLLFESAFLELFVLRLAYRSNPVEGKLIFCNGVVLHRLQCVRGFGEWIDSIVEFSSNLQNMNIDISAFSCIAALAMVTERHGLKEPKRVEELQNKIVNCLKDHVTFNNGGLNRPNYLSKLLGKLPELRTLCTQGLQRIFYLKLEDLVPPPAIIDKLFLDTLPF
Chain of Nuclear respiratory factor 1 (Homo sapiens) (Q16656 whole entry, looked up, the tested form may be a part): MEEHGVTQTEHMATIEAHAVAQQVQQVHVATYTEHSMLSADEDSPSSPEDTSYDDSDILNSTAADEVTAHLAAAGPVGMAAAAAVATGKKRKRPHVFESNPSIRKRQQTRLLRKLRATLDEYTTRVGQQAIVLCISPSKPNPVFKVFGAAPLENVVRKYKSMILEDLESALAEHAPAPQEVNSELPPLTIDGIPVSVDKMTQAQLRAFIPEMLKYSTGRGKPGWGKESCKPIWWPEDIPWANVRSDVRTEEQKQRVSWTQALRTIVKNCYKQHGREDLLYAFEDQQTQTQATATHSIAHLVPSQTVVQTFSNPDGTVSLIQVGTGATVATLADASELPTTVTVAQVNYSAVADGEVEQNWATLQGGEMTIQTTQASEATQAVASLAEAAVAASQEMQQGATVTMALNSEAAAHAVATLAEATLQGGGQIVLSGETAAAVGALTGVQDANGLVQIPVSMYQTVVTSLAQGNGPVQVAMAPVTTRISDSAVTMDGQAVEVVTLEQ

In the case of `CC(=O)[O][Al][O]C(C)=O`, the call in assay [1], in assay [2], in assay [3], in assay [4], in assay [5] and in assay [6] was inactive. For the same compound, the compound was called inactive in assay [7], in [8] and in assay [9].
For `OCCCCCO`, the compound was classed as inactive in [1], in assay [10], in [2], in [11], in assay [4] and in assay [5]. The compound was called inactive in assay [6], in assay [7] and in assay [9].
Consider `COc1ccc(NC(=O)CC(C)=O)cc1`, for which the outcome in assay [1], in assay [12], in assay [2], in assay [11], in [3] and in [4] was inactive. The compound was classed as inactive in [5], in assay [6], in [7], in assay [8], in assay [9] and in assay [13].
Consider `OCC(CO)(CO)COCC(CO)(CO)CO`, for which the outcome in [1], in assay [12], in [2], in [11], in [4] and in assay [5] was inactive. For the same compound, the compound was classed as inactive in assay [6], in assay [7], in [14], in [8] and in assay [13].
`CN1[C@@H]2CC(OC(=O)[C@H](CO)c3ccccc3)C[C@H]1[C@@H]1O[C@@H]12` (stereo not given in full): the compound was classed as inactive in [1], in assay [10], in assay [2], in assay [11], in [7] and in assay [9]. For the same compound, the compound was classed as inactive in [13].
Regarding `CCCCCCCCCC=O`, the outcome in [1], in assay [2], in assay [3], in assay [4], in [5] and in assay [6] was inactive. Also, the call in [7], in [8], in [9], in assay [13], in [15] and in assay [16] was inactive. Moreover, the outcome in assay [17] and in assay [18] was inactive.
The AC50 is the concentration at which the activity in the assay is half-maximal. On to `COC(C)CCO` (stereo not given), for which the AC50 is 27.7 µM (active) in assay [1], 63.3 µM (active) in [8], 151 µM (active) in assay [9] and 162 µM (active) in assay [13]. Also, the compound was classed as inactive in [10], in assay [2], in assay [3], in assay [4], in assay [5] and in assay [6]. Moreover, the compound was called inactive in assay [7] and in assay [14].
As to `OC1C(O)C(O)C(O)C(O)C1O` (stereo not given), the result in assay [1], in [12], in assay [2], in assay [11], in assay [3] and in assay [4] was inactive. The call in assay [5], in assay [6], in assay [7], in [14] and in [9] was inactive.
